Only some compounds are listed: those with a hit (about 22% of all), similar ones and a draw of the others.
Pf growth 96h – P. falciparum growth inhibition at 96 hour, primary screen for plastid delayed-death inhibitors; P. falciparum luciferase reporter growth, 96 h; Potency, µM (titrated, usually from 28.7 µM), for the others: top-dose activity change, negative = inhibition, hits mostly inhibitors; hit rate 6.9% among 320,000; also: potency is read from the fitted curve at half-maximal effect; % is scaled to controls: 0 for no effect and ±100 for the full control effect
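Luminescence readout: decreased luciferase signal marks inhibited growth of reporter-expressing P. falciparum in infected red cells (2% hematocrit, 0.05% parasitemia final), exposed to compound two generations (96 h, 37 C, 5% CO2).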
LmPK inhibitor – inhibitors of Leishmania mexicana pyruvate kinase | Potency, µM (doses to about 57.5 µM), inactives show at the highest dose activity change, negative = inhibition, actives largely listed as inhibitors | Q27686 | purified LmPK, Kinase-Glo ATP luminescence, 1 h | hit rate 0.37% among 290,000; also: potency is read from the fitted curve at half-maximal effect; % is scaled to controls: 0 for no effect and ±100 for the full control effect
Target sequence (Q27686 whole entry, looked up): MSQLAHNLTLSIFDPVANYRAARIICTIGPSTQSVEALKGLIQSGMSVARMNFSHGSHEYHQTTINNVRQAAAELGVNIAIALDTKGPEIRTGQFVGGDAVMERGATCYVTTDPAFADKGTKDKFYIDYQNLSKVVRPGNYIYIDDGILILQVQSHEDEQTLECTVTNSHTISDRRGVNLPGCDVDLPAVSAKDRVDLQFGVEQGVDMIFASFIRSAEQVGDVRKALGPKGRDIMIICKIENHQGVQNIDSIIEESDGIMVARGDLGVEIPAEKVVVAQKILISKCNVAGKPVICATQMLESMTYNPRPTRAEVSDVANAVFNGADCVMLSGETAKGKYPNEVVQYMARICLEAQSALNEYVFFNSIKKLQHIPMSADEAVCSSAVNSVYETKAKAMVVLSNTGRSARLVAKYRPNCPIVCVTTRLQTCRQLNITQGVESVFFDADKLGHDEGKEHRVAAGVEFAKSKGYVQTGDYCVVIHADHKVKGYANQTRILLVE
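ATP generated from ADP (0.1 mM) and PEP (0.5 mM) by 0.1 nM LmPK over 1 h at room temperature (pH 7.2 imidazole buffer) was detected by coupled luciferase luminescence. Values were normalized to uninhibited and no-enzyme wells.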
Pf growth 48h – inhibits P. falciparum growth in the first generation, 48 h. hit rate 5.9% among 310,000. Potency, µM (highest dose often 28.7 µM), inactives show at the highest dose activity change, negative = inhibition, usual class: inhibitors. AID 504832. P. falciparum luciferase growth in erythrocytes, 48 h; also: potency is read from the fitted curve at half-maximal effect; % is scaled to controls: 0 for no effect and ±100 for the full control effect
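Firefly luciferase activity from engineered P. falciparum reports growth; inhibitors lower the luminescent signal. Cultures contained 2% hematocrit erythrocytes at 0.1% final parasitemia.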
Cycloheximide cs – affects cycloheximide protein synthesis inhibition readout, counter-screen. cell reporter, cycloheximide protein synthesis inhibition counterscreen. max response, %. AID 2314. hit rate 12% among 300,000; in the data active = max response mostly above about 13%, no sharp cut-off; inactive = mostly below about 14%; also: read at 38.3 µM for the half of the compounds with a filed dose; 0% is about no effect
Shiga toxin inh – blocks Shiga toxin action in Vero cells | Vero cells, Shiga toxin protein synthesis inhibition reporter | inhibition, % at 38.7 µM | hit rate 9.2% among 290,000; in the data active = inhibition mostly above about 28%, no sharp cut-off; inactive = mostly below about 43%; also: 0% is about no effect
* = called active by the depositor; ? = inconclusive; . = no result shown; [ ] = another dose, or the depositor's remark. Unless noted, calls follow the shape of the dose curve; as a rule, active = well fitted inhibition curve with a large enough effect; inconclusive = small, poorly fitted or top-dose-only effect, or another doubt; inactive = no such curve, though single readings can be large or run the other way.

SMILES	Pf growth 96h	LmPK inhibitor	Pf growth 48h	Cycloheximide cs	Shiga toxin inh
Cc1cccc(N(C(=O)CNC(=O)c2ccco2)C(C(=O)NCC2CCCO2)c2ccccc2)c1 (centres undefined)	26.9%	0.3%	2.1%	-6.6	-11.1
CC1(C)CC(c2nc(-c3ccc(Cl)cc3)cs2)CCS1 (centres undefined)	28.5%	1.1%	8.8%	10.2	-6.8
O=C(CSc1nnc(-c2ccccc2)n1-c1ccccc1)c1cccs1	36.9%	-5.4%	-13.2%	17.9	27.6
COc1ccc(/C=C/C(=O)NCc2ccccn2)cc1	43.8%	1.8%	15.2%	16.9*	33.6*
CCc1ccc(C(=O)Nc2cc3c(cc2Cl)OCCCO3)cc1	285.1%	1.3%	83.2%	59.8*	84.1*
c1ccc(COc2cncc(-c3cccnc3)c2)cc1	?	.	10.4µM*	.	.
Cc1ccc(-c2c[n+](CC(=O)Nc3ccc(C)cc3C)c3n2CCC3)cc1	?	1.2%	?	0.7	9.6
COc1ccc(C(=O)NN=C2CCCC2)c(OC)c1	?	5.5%	22.5%	19.6*	28.3
c1ccc(Cn2c3ccccc3c3nnc(SCCN4CCCCC4)nc32)cc1	?	7.5%	9.28µM*	-2.5	0.3
COc1cccc(NC(=O)Cc2nnc(SCCOc3ccccc3)n2C)c1	.	-2.7%	5.8%	-3.2	-9.3
COc1cc(C(=O)Nn2cnnc2)ccc1OC(F)F	24.4%	-5.5%	18.0%	-5.9	4.5
O=C(CN1C(=O)CSc2ncccc21)NCCN1CCOCC1	?	9.5%	.	-2.9	-3.4
COc1ccc(S(=O)(=O)Oc2ccccc2C(N)=O)cc1	-5.3%	.	19.8%	.	.
Cc1ccc(NC(=O)CS(=O)Cc2nc(-c3ccc(C)cc3)oc2C)cc1 (centres undefined)	-51.3%	3.3%	.	1.5	25.3
O=C1C(=O)N(Cc2ccccc2)C(=O)N1CCOc1ccccc1	-3.2%	4.4%	16.8%	-1.4	-14.0
CC(=O)Nc1ccc(-c2csc(NC(=O)C3CC(=O)N(c4ccc5c(c4)OCCO5)C3)n2)cc1 (centres undefined)	?	2.7%	?	7.5	5.8
O=C1c2ccccc2C(=O)N1OCc1ccccc1[N+](=O)[O-]	1.2%	5.9%	-2.9%	24.4*	81.9
COc1ccccc1NC(=O)CN1CCCCCC1	1.6%	3.0%	3.1%	-4.7	-4.4
CS(=O)(=O)Nc1ccccc1C(=O)c1ccccc1	2.3%	-11.3%	9.0%	-2.5	-20.8
Cc1cccc(N2CCN(C(=O)CCCOc3ccccc3)CC2)c1C	7.7%	-7.7%	128.6%	63.6*	134.5*
COc1cc(CNc2ccc(N3CCCCC3)cc2)ccc1OCC(=O)NC(C)(C)C	5.22µM*	-0.7%	7.6%	12.7*	40.1*
COC(=O)c1nn(-c2c(C)n(C)n(-c3ccccc3)c2=O)cc1O	-17.3%	4.1%	.	-1.7	-9.4
O=C(Cn1nnc(-c2cccs2)n1)NCc1ccco1	9.9%	0.7%	15.4%	12.2*	51.5*
COc1c(O)ccc(/C=N\NC(=O)c2ccc3c(c2)OCO3)c1[N+](=O)[O-]	?	3.8%	108.9%	13.6	11.2
Cc1ccc(-n2ncc3c(NNC(=O)Cc4ccccc4)ncnc32)cc1	16.6%	-2.9%	31.9%	13.6*	21.0
SMILES	Pf growth 96h	LmPK inhibitor	Pf growth 48h	Cycloheximide cs	Shiga toxin inh
C/C(Cc1ccccc1)=N\NC(=O)c1ccccn1	24.8%	0.6%	93.0%	53.4*	89.0*
CNC(=O)COC(=O)c1ccccc1Nc1ccccc1	18.1%	-2.9%	0.0%	16.8*	117.6*
Cc1ccc(-n2c(-c3ccc(Cl)cc3)c[n+]3c2CCC3)cc1	0.104µM*	0.6%	0.262µM*	-1.1	0.8
CCSc1nnc(NC(=O)[C@H](C)NC(=O)c2ccccc2Cl)s1	5.7%	2.1%	1.2%	-0.8	-6.0
COc1cc(Br)c(/C=C/c2ccc3cccc(O)c3n2)cc1OC	2.08µM*	1.4%	2.62µM*	11.5	1.8
COc1ccc(-c2c(C)nn3c(N4CCC(C(=O)NCCN(C)C)CC4)cc(C)nc23)cc1OC	84.8%	-6.1%	10.4µM*	-4.3	-3.5
COc1ccc(/C=N/NC(=O)c2cnccn2)cc1O	-13.0%	-15.4%	90.1%	65.3*	38.4*
COc1ccccc1Nc1nnc(SCC(=O)c2cc(C)n(CC3CCCO3)c2C)s1 (centres undefined)	4.65µM*	0.0%	10.4µM*	-1.7	-11.8
COc1ccc(OC)c(CNC(=O)CCCc2cn(C)c3ccccc23)c1	?	0.1%	23.2%	-2.0	-8.9
CCOC(=O)c1ccc(NC(=O)CN(c2ccc(C)cc2)S(=O)(=O)c2c(C)nn(C)c2C)cc1	.	8.5%	10.4µM*	-1.0	8.3
CC(=O)c1cccc(NC(=O)NC2CCCCCCC2)c1	?	1.5%	27.2%	36.0*	49.7
O=C(c1ccco1)N1CCN(C(=O)C23CC4CC(CC(C4)C2)C3)CC1	?	-3.1%	2.5%	-2.4	-7.3
O=C(NCCCCNC(=O)c1cccs1)c1cccs1	?	0.3%	-0.4%	-4.2	-2.9
O=C(CSc1ccc([N+](=O)[O-])cn1)Nc1nccs1	?	8.3%	?	5.4	4.5
CCC(C(=O)N1CCOCC1)n1nc(C)n2c(cc3cc(C)ccc32)c1=O (centres undefined)	59.9%	-0.6%	9.1%	1.3	-3.9
COc1cccc(C2C=C(Nc3ccccc3)C(=O)N2c2ccccc2)c1 (centres undefined)	-32.7%	3.2%	?	27.1*	18.9*
COc1cc(/C=N/NC(=O)c2ccc(CSc3nc4ccccc4[nH]3)cc2)cc(OC)c1OC	0.0%	1.3%	?	8.4	11.5
O=C(CNc1cccc(S(=O)(=O)N2CCOCC2)c1)Nc1cccc(Br)c1	9.28µM*	.	6.57µM*	.	.
COc1cccc(Nc2nc(-c3cccnc3)cs2)c1	-23.7%	-1.4%	123.5%	52.9*	57.3*
O=C(COc1ccccc1Cl)Nc1ccc2c(c1)OCO2	-11.8%	2.6%	218.6%	41.8*	71.4*
COc1ccc(NC(=O)Nc2ccc3oc(C)nc3c2)cc1	?	-0.7%	86.6%	30.1*	67.4*
Cc1ccccc1-c1nc(-c2cccnc2)no1	?	-22.6%	198.2%	27.8*	82.6*
COc1ccccc1C(CNC(=O)c1ccc(NS(=O)(=O)c2ccc(F)c(C)c2)cc1)N(C)C (centres undefined)	?	-0.3%	?	1.0	7.5
Cc1cccc(C(=O)NCC(c2cccs2)N2CCOCC2)c1 (centres undefined)	-2.5%	.	-12.6%	.	.
COc1cc(OC)c(C(=O)COc2ncnc3ccccc23)c(OC)c1	-2.7%	0.3%	-0.3%	-3.7	31.5
OCC1CCCCN1CCNCc1cn[nH]c1-c1cccc2ccccc12 (centres undefined)	4.2%	8.5%	0.0%	-2.3	9.9
CC1CCC(C(C)C)C(OCC(O)CNC(C)(C)C)C1 (centres undefined)	5.22µM*	-1.4%	?	-6.5	-8.8
